# Measured values as given in PubChem BioAssay AID1578 (Sanford-Burnham Center for Chemical Genomics, 2009).
# Several values for one entry are separate records, joined by “and”; a condition that tells them apart may be missing. Identical values can stand only once. Screen size: about 290,000 compounds; about 3,000 (1%) were called active. No stated cut-off is given here; in the data, active means inhibition mostly above about 36% (no sharp cut-off); inactive means mostly below about 34%. The sample as a whole holds a higher share of actives than the screen did. Where a structure was tested more than once in an assay, its records may differ in their call.
# Experiment: inhibition of NOD1-driven NF-kB reporter – cell-based, luminescence, uHTS, primary screen (AID 1578);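 further: HEK-293T reporter cells stimulated with the NOD1 agonist gamma-tri-DAP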
# Conditions: NOD1-driven NF-kB luciferase reporter cells, at 4 µM, stronger effect = higher value
row,SMILES,inhibition
1,Cc1cc(N2CCCC2)ccc1C=C(C#N)C#N,-24.7% (inactive)
2,O=S(=O)(c1ccc(Cl)cc1Cl)N1CCCC1c1cccnc1 (stereo not given),-4.1% (inactive)
3,CCOc1nc(NC(C)C)nc(N2CC3CC(C2)c2cccc(=O)n2C3)n1 (stereo not given),-38.6% (inactive)
4,CCn1cc(C(=O)NCc2ccccc2)c2ccccc21,-16.6% (inactive)
5,CCOC(=O)CNC(=S)N1CC2C[C@@H](C1)Cn1c2cccc1=O,0.7% (inactive)
6,CCCCCCNC(=O)N[C@@H](Cc1ccc(O)cc1)C(=O)NCCC[C@H]1CN2C(=NC[C@H]2C)N1CC1CCC1,2.9% (inactive)
7,CCCCCn1c(=O)c(C(=O)Nc2ccccc2)c(O)c2ccccc21,-20.5% (inactive)
8,C=CCn1c(O)c(C(CC)=NCc2cc(OC)cc(OC)c2)c(=O)[nH]c1=O,0.2% (inactive)
9,O=C1NC(=O)N(c2ccccc2)C(=O)/C1=C/c1ccoc1,-13.5% (inactive)
10,CC[C@@]1(O)C(=O)OCc2c1cc1n(c2=O)Cc2cc3c(NC(=O)CN)cccc3nc2-1,7.7% (inactive)
11,Cc1cc(C=C2C(=O)NC(=S)NC2=O)c(C)n1C1CCCC1,24.9% (inactive)
12,O=Cc1cn(Cc2ccc(F)cc2)c2ccccc12,6.2% (inactive)
13,Oc1cccc(/C=N/NP(=S)(c2ccccc2)c2ccccc2)c1,-0.8% (inactive)
14,CCCCOC(=O)C1=C(N)OC2=C(C(=O)CCC2)[C@]12C(=O)N(C)c1ccccc12,2.2% (inactive)
15,Cc1cc(N2CCCCC2)ccc1C=C1C(=O)N(C)C(=S)N(C)C1=O,-10.1% (inactive)
16,CCCCC(CC)COCCCN=Cc1c(O)[nH]c(=S)[nH]c1=O (stereo not given),34.9% (active)
17,Cc1ncc(CN2CCCC(C(=O)c3sccc3C)C2)s1 (stereo not given),-24.9% (inactive)
18,CCOC(=O)CCN=Cc1c(O)n(-c2ccc(Br)cc2)c(=O)[nH]c1=O,-27.1% (inactive)
19,CCCCOP(=O)(OCCCC)/C(C#N)=C(/C)O,-14.2% (inactive)
20,O=Cc1cn(Cc2ccccc2F)c2ccccc12,30.3% (inactive)
21,O=C1NC(=O)C(=Cc2ccc(Sc3ccccc3)o2)C(=O)N1,1.7% (inactive)
22,CCCCCn1c(=O)c(C(=O)NCc2ccncc2)c(O)c2ccccc21,21.6% (inactive)
23,N#CC(C#N)=NNc1ccc(-n2ccc(C(F)(F)F)n2)cc1,36.7% (active)
24,CCOc1cc2c(cc1OCC)-n1cccc1C(c1ccccc1OC)NC2 (stereo not given),4.7% (inactive)

row,SMILES,inhibition
1,Cc1ccsc1C(=O)C1CCCN(Cc2cnc(N(C)C)s2)C1 (stereo not given),-26.4% (inactive)
2,CC1=CC2/C=C(\C)CCC(O)C(O)/C=C/C(=O)C23C(=O)NC(CC(C)C)C3C1C (stereo not given),90.7% (active)
3,Cc1ccsc1C(=O)C1CCCN(Cc2cc3ccccc3o2)C1 (stereo not given),75.6% (active)
4,O=C1NC(=O)N(Cc2ccccc2)C(=O)/C1=C\c1ccco1,-5.6% (inactive)
5,CN1C(=O)/C(=C/C=C/c2ccco2)C(=O)NC1=S,-4.7% (inactive)
6,CN1C(=O)C(=Cc2cn(CC#N)c3ccccc23)C(=O)N(C)C1=O,1.8% (inactive)
7,CC(C)C(=O)c1cn(Cc2ccccc2C#N)c2ccccc12,-11.1% (inactive)
8,CCCCn1c(=O)c(C(=O)Nc2ccccc2)c(O)c2ccccc21,14.3% (inactive)
9,C[C@@H]1C[C@H]2OC(=O)C3(CO3)[C@H]2[C@H](O)[C@]2(C)C(=O)C3OC3[C@@H]12 (stereo not given in full),65.6% (active)
10,Cc1nn(Cc2ccccc2)c(Cl)c1C(=O)OCC(=O)Nc1cccc2ccccc12,-17.7% (inactive)
11,CCOC(=O)c1c(C)n(Cc2ccc3c(c2)OCO3)c2ccc(O)cc12,-7.9% (inactive)
12,Cc1ccccc1NC(=O)CCl,18.4% (inactive)
13,C[C@H]1C[C@@H](C)C(=O)[C@@H]([C@H](O)CC2CC(=O)NC(=O)C2)C1,88% (active)
14,Cc1c(C=O)c2ccccc2n1Cc1ccccc1F,5% (inactive)
15,CCCCn1c(O)c(C(C)=NCCCn2ccnc2)c(=O)[nH]c1=O,-5.8% (inactive)
16,CN(Cc1ccccc1)Cc1ccccc1OC(=O)N(C)C,2.4% (inactive)
17,CCC(=O)c1cn(Cc2ccccc2C#N)c2ccccc12,8.5% (inactive)
18,CCn1c(O)c(/C=N/NC(=O)c2ccncc2)c(=O)[nH]c1=S,2.7% (inactive)
19,O=[N+]([O-])c1ccc(C2[C@H]3C(c4ccccc4)=NC4(CCCC4)N23)cc1 (stereo not given in full),-19.9% (inactive)
20,CCN1C(=O)C(=C/C=C/c2ccco2)C(=O)N(CC)C1=S,-25.5% (inactive)
21,Cc1cnn(C2CCN(C)CC2)c1N,-8.2% (inactive)
22,COc1ccc(/C=C/C(=O)c2c(O)n(CCC3=CCCCC3)c(=O)[nH]c2=O)cc1,79.8% (active)
23,O=C(Cc1ccccc1)Oc1cccc(-n2cnnn2)c1,-14.2% (inactive)
24,O=C1NC(=O)C(=Cc2ccc3ccccc3c2)C(=O)N1,-4.2% (inactive)

row,SMILES,inhibition
1,CN(C)c1ccc(C=C(C#N)C#N)cc1,-35.8% (inactive)
2,O=c1[nH]c(=S)n(Cc2ccc(F)cc2)c(O)c1C=NCCCn1ccnc1,-9.5% (inactive)
3,O=Cc1cn(Cc2c(F)cccc2Cl)c2ccccc12,66% (active)
4,Cc1ccc(-c2cc(-c3ccc(C)cc3)[n+](C)o2)cc1,26.6% (inactive)
5,Cc1ccsc1C(=O)C1CCCN(Cc2cnc(N3CCOCC3)s2)C1 (stereo not given),46.6% (active)
6,CCCCCCCCN=Cc1c(O)[nH]c(=O)[nH]c1=O,-1.5% (inactive)
7,NC1=C([N+](=O)[O-])C(c2ccc3c(c2)OCO3)c2c(c3ccccc3oc2=O)O1 (stereo not given),-6% (inactive)
8,O=C1NC(=O)N(Cc2ccccc2)C(=O)/C1=C\C=C\c1ccco1,61.5% (active)
9,Cc1c(-c2cccc(Cl)c2)nc2ccccc2c1C(=O)N1CCC2(CC1)OCCO2,-11.2% (inactive)
10,Cc1cc(=O)oc2cc(OCC(=O)N3CCC(C(=O)O)(c4ccccc4)CC3)ccc12,-7.5% (inactive)
11,CCC(C)C12CN3CCN(CC(C)(C3)C1=O)C2 (stereo not given),4.3% (inactive)
12,CN[C@H]1C[C@H]2O[C@@](C)([C@H]1OC)n1c3ccccc3c3c4c(c5c6ccccc6n2c5c31)C(=O)NC4,1.7% (inactive)
13,COC(=O)c1ccc(NC(=O)CSc2nc3ccc(N4C(=O)C5C6C=CC(C6)C5C4=O)cc3s2)cc1 (stereo not given),104% (active)
14,O=C1NC(=S)NC(=O)C1=Cc1cccc2cc3ccccc3cc12,59.4% (active)
15,CC(C)CN1CCN(Cc2ccc(C(F)(F)F)cc2)CC1CCO (stereo not given),-10.4% (inactive)
16,c1cncc(C2CCCCN2)c1 (stereo not given),-6.3% (inactive)
17,CCCCCn1c(=O)c(C(=O)Nc2ccncc2)c(O)c2ccccc21,69.7% (active)
18,Cc1ccc(N2C(=O)CC(=O)NC2=O)cc1,-5.6% (inactive)
19,Cc1ccsc1C(=O)C1CCCN(Cc2ccc(O)cc2)C1 (stereo not given),-32.6% (inactive)
20,CCOC(=O)c1c(-n2c(C)cc(C=C3C(=O)NC(=O)NC3=O)c2C)sc2c1CCCC2,1.7% (inactive)
21,O=C(CSC1c2ccccc2-c2ccccc21)N/N=C/c1ccccc1O,80.9% (active)
22,CC(=O)Nc1ccc(CC(=O)N2CCN(Cc3ccccc3)CC2)cc1,25.2% (inactive)
23,O=C1NC(c2cccnc2)Nc2sc3c(c21)CCCC3 (stereo not given),-24.5% (inactive)
24,C[C@]12CC[C@H]3C(CCC4(O)CC(O)CC[C@]34C=O)C1=CC[C@H]2c1ccc(=O)oc1 (stereo not given in full),60.3% (active)

row,SMILES,inhibition
1,CC(=O)OC(C)(C)/C=C/C(=O)C(C)(O)C1[C@H](O)C[C@@]2(C)C3CC=C4C(CC[C@@H](O)C4(C)C)[C@]3(CO)C(=O)C[C@]12C (stereo not given in full),12% (inactive)
2,Cc1ccsc1C(=O)C1CCCN(Cc2sc(N(C)C)nc2Cl)C1 (stereo not given),60.9% (active)
3,CC(=O)c1c(O)n(-c2cccc(Cl)c2)c(=O)[nH]c1=O (tested in a mixture with another compound),1.2% (inactive)
4,Cc1cccc(CN2CCCN(Cc3ccc(Cl)cc3)S2(=O)=O)c1,2.2% (inactive)
5,COc1ccc(/C=C/C(=O)c2c(O)n(CCC3=CCCCC3)c(=O)[nH]c2=O)cc1OC,14.2% (inactive)
6,COC(=O)c1c(C)n(Cc2ccccc2)c2ccc(O)cc12,19.6% (inactive)
7,O=S(=O)(c1ccc(Cl)cc1)N1CN2CCN(C2)C1,-10.2% (inactive)
8,COC(=O)C(C)Oc1cc(C)cc2oc(=O)c3c(c12)CCCC3 (stereo not given),-9.2% (inactive)
9,CCN(CC)S(=O)(=O)c1ccc(C(=O)NC2CN3CCC2CC3)cc1 (stereo not given),7.1% (inactive)
10,CC12CC[C@H]3[C@@H](CCC4(O)C[C@H](O)CCC34/C=N/NC(=O)c3ccccc3Cl)C1(O)CCC2C1=CC(=O)OC1 (stereo not given in full),3% (inactive)
11,COCc1ccc(CN2CCCC(C(=O)c3sccc3C)C2)o1 (stereo not given),-44.8% (inactive)
12,O=C(Nc1cccc(Cl)c1)c1c(O)c2c(n(Cc3ccccc3)c1=O)CCCC2,-38.5% (inactive)
13,CN(CCCCC(=O)/C=N/O)Cc1ccccc1 (tested in a mixture with another compound),-7.6% (inactive)
14,O=c1cccc2n1CC1CC2CN(C(c2cccc(F)c2)c2sc3ncnn3c2O)C1 (stereo not given),-12.7% (inactive)
15,CCOC(=O)C1=C(N)OC2=C(C(=O)CCC2)C12C(=O)N(C)c1ccccc12 (stereo not given),-7.5% (inactive)
16,CC(=O)OC(C)(C)/C=C/C(=O)[C@](C)(O)[C@H]1[C@H](O)C[C@@]2(C)[C@@H]3CC=C4[C@H](C[C@H](O)C(=O)C4(C)C)[C@]3(C)C(=O)C[C@]12C,92.6% (active)
17,Cc1cccc(N2CCN(CCc3ccccc3)CC2)c1C,11.9% (inactive)
18,Cc1ccc(CN2CCCC(C(=O)c3sccc3C)C2)o1 (stereo not given),-19.5% (inactive)
19,c1cncc(C2Nc3cccc4cccc(c34)N2)c1,54.6% (active) and -3.4% (inactive)
20,O=[N+]([O-])c1ccc(N2CCNCC2)cc1Sc1ccccn1,-12.4% (inactive)
21,O=[N+]([O-])c1ccc(N2CCNCC2)cc1N1CCCCCC1,-7.5% (inactive)
22,CN(C)c1ccc(/C=C/C=C2/C(=O)NC(=O)N(c3ccccc3)C2=O)cc1,80.9% (active)
23,NC(=S)c1cn(C2OC(CO)C(O)C2O)c2ncnc(N)c12 (stereo not given),104% (active)
